Assay results reported in the supplement of paper PMC11732987, “Enantioselective OTUD7B fragment discovery through chemoproteomics screening and high-throughput optimisation” (Communications Chemistry, 2025).

Tests used:
Test in all cases: log2 ratio of Biotin-Ahx-Ub-VS probe labelling (fragment/DMSO); higher = less target engagement (more negative = stronger competition), active = hit call of the paper (q ≤ 0.05, log2 ratio ≤ -1)
Settings in all cases: compound concentration: 200 uM; treatment time: 3 h
USP34 = USP34 (UniProt Q70CQ2)
USP34, sequence (Q70CQ2 whole entry, the tested form may be a part): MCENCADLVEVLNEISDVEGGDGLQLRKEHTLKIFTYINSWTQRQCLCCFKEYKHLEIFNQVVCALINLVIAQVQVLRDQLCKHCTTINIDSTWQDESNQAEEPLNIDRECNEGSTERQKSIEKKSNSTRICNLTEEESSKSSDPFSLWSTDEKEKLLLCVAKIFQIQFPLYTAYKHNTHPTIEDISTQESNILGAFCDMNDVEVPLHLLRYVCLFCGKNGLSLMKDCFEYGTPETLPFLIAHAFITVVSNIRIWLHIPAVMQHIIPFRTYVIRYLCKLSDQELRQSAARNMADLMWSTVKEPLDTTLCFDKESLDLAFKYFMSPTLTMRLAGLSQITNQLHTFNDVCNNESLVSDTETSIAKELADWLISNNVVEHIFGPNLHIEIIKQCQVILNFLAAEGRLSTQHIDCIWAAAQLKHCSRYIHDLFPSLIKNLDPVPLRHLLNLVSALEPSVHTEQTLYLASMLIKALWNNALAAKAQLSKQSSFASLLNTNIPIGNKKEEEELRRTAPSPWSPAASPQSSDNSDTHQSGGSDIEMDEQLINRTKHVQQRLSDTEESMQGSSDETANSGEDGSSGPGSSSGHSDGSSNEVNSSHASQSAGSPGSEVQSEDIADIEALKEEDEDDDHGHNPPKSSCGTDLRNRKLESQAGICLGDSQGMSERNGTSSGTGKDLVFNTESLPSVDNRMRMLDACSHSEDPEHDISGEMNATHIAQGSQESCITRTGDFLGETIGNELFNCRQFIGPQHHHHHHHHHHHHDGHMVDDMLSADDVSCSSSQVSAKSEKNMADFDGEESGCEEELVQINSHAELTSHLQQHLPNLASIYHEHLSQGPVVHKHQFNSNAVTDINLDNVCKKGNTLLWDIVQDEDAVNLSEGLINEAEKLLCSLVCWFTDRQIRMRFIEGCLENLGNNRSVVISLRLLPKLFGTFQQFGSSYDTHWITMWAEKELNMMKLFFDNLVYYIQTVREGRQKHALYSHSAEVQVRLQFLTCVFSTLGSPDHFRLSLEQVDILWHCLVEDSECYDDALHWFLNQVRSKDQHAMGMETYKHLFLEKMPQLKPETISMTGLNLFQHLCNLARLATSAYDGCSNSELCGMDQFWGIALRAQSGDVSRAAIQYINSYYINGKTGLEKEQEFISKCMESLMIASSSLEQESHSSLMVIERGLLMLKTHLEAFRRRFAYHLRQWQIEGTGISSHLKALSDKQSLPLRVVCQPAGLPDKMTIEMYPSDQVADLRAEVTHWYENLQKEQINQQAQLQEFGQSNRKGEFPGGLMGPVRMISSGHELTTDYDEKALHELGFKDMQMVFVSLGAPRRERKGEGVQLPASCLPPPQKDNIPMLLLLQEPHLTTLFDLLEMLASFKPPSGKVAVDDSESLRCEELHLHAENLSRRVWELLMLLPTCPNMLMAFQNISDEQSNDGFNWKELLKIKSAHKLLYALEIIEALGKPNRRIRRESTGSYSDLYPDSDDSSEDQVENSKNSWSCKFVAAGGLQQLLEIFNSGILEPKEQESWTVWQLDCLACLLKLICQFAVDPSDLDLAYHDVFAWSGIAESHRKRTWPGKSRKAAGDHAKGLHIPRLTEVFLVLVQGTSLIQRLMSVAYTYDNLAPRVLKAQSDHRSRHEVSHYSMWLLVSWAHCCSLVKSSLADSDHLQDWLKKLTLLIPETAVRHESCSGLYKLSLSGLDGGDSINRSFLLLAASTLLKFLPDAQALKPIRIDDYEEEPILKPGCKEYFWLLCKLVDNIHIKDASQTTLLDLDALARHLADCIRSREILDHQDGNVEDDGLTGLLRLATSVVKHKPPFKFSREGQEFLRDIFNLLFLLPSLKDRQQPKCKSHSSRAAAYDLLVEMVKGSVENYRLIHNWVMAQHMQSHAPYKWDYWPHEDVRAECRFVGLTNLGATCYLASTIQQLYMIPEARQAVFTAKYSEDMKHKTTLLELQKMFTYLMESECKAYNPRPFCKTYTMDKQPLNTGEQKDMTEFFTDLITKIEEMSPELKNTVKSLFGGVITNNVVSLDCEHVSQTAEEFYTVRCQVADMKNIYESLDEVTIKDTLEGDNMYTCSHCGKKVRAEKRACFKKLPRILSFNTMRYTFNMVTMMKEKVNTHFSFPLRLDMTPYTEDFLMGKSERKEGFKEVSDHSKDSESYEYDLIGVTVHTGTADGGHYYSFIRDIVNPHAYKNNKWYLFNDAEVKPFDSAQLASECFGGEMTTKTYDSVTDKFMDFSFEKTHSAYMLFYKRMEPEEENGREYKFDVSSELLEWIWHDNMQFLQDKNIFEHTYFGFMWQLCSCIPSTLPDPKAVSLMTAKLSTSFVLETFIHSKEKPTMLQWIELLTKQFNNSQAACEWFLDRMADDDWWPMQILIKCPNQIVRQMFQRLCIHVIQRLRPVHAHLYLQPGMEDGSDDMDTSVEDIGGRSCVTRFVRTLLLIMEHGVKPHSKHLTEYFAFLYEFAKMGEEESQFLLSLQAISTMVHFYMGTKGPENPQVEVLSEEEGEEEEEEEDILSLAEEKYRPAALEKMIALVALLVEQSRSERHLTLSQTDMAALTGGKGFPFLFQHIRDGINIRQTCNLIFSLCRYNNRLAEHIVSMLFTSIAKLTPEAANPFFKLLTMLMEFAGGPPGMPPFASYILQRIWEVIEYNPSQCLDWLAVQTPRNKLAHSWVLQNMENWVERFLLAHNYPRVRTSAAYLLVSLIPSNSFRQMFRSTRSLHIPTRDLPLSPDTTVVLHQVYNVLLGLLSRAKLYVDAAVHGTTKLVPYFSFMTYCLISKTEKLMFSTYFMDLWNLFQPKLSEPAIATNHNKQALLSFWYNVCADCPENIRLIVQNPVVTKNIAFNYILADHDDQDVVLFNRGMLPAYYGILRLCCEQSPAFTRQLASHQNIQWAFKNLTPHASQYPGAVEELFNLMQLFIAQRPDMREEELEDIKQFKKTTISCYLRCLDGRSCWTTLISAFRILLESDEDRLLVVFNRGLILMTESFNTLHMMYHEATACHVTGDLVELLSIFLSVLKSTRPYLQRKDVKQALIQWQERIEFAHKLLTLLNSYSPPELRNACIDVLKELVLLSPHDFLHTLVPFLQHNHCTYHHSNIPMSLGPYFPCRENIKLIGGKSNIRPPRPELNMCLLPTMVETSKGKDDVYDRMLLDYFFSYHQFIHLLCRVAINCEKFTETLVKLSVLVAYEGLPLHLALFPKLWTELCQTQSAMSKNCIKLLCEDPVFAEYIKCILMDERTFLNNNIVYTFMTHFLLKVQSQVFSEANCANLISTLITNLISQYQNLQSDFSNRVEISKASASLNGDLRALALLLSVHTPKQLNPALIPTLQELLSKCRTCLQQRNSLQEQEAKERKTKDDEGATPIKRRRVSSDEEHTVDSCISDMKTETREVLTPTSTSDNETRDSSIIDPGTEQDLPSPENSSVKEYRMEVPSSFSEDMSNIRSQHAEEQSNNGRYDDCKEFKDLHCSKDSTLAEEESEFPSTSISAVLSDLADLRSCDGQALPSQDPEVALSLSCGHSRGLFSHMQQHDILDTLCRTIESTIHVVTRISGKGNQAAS
How it was run: (§1)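 Triplicate samples of HEK293T lysate, 495 µg each, received fragment at 200 µM or vehicle for 3 h, followed by Biotin-Ahx-Ub-VS (0.5 µM final) for 1 h. After NeutrAvidin enrichment of labelled DUBs and LysC/trypsin digestion, peptides were run by diaPASEF LC-MS/MS. The values are average log2 fragment/vehicle ratios from global-median-normalised Spectronaut label-free quantities, tested by unpaired t-test on proteins having ≥2 unique peptides.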

USP36 = molecular target: T1, USP36 (UniProt Q9P275)
T1 sequence (whole entry): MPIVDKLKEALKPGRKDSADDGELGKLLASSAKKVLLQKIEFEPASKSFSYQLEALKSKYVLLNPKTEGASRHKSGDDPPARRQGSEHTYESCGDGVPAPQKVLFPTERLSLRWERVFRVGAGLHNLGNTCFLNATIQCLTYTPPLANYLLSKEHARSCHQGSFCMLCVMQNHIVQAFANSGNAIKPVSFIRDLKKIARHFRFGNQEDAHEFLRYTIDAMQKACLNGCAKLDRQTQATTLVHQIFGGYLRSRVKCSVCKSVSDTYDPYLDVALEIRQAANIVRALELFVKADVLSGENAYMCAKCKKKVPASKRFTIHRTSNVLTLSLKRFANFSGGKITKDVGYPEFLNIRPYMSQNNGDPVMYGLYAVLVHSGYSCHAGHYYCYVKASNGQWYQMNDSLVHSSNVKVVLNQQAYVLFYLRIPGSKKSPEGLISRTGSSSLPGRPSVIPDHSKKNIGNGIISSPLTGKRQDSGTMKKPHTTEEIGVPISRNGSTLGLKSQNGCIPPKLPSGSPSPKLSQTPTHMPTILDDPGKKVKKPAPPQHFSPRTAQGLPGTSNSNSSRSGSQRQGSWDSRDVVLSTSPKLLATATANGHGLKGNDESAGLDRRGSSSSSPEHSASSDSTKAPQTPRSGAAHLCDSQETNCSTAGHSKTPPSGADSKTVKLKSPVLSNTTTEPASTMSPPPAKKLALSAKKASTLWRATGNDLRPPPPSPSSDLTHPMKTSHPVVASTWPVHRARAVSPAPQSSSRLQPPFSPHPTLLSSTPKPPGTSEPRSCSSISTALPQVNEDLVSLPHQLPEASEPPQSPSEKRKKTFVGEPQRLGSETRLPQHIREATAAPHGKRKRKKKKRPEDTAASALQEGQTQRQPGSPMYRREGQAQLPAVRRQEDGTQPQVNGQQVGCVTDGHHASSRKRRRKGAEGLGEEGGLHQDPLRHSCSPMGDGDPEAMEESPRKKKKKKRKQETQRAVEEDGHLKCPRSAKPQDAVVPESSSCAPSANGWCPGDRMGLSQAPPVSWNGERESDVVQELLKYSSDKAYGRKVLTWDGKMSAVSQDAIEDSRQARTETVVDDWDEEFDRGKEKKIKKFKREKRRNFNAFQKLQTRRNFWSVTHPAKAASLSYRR
How it was run: as §1

USP38 = molecular target: T2, USP38 (UniProt Q8NB14)
T2 sequence (whole entry): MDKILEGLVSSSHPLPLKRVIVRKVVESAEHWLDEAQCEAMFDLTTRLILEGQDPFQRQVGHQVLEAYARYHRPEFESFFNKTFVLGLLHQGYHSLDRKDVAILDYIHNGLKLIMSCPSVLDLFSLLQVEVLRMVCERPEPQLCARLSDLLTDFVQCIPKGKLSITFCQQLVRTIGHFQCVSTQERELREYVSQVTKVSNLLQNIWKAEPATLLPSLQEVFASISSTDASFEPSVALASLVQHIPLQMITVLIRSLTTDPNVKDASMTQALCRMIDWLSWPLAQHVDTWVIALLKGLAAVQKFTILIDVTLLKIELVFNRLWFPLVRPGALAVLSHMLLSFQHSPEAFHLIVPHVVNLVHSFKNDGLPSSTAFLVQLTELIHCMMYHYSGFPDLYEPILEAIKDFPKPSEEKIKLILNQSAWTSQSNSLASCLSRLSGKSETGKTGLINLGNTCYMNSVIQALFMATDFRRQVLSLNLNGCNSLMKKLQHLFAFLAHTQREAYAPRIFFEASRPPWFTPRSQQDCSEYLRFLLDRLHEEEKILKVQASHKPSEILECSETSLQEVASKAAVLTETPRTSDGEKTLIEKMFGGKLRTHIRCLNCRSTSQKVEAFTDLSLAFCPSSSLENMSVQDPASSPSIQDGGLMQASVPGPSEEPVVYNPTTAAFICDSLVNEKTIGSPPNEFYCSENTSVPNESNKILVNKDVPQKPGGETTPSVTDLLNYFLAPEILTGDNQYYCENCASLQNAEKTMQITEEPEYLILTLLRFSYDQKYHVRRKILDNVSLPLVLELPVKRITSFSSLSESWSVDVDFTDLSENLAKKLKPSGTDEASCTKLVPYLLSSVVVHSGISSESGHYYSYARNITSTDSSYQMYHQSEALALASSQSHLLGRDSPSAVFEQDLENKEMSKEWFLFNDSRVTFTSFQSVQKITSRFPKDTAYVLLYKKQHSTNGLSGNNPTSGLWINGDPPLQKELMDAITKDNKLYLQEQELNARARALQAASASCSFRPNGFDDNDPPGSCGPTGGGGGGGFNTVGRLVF
How it was run: as §1

USP39 = molecular target: T3, USP39 (UniProt Q53GS9)
T3 sequence (whole entry): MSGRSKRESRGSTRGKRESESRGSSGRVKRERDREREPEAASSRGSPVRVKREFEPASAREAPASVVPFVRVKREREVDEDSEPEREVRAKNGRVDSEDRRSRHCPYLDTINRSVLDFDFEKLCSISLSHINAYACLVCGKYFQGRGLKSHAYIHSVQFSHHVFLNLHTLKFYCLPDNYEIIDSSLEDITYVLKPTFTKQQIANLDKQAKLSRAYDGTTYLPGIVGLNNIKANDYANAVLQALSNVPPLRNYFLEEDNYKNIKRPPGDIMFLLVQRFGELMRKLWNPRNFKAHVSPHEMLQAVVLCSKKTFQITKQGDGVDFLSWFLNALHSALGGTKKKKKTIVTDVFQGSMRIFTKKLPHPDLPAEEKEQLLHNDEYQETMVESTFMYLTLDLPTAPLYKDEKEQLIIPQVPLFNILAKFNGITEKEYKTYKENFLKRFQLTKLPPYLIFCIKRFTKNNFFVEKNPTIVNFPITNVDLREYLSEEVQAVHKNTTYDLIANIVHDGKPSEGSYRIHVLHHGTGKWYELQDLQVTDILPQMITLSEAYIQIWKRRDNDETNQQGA
How it was run: as §1

USP4 = molecular target: T4, USP4 (UniProt Q13107)
T4 sequence (whole entry): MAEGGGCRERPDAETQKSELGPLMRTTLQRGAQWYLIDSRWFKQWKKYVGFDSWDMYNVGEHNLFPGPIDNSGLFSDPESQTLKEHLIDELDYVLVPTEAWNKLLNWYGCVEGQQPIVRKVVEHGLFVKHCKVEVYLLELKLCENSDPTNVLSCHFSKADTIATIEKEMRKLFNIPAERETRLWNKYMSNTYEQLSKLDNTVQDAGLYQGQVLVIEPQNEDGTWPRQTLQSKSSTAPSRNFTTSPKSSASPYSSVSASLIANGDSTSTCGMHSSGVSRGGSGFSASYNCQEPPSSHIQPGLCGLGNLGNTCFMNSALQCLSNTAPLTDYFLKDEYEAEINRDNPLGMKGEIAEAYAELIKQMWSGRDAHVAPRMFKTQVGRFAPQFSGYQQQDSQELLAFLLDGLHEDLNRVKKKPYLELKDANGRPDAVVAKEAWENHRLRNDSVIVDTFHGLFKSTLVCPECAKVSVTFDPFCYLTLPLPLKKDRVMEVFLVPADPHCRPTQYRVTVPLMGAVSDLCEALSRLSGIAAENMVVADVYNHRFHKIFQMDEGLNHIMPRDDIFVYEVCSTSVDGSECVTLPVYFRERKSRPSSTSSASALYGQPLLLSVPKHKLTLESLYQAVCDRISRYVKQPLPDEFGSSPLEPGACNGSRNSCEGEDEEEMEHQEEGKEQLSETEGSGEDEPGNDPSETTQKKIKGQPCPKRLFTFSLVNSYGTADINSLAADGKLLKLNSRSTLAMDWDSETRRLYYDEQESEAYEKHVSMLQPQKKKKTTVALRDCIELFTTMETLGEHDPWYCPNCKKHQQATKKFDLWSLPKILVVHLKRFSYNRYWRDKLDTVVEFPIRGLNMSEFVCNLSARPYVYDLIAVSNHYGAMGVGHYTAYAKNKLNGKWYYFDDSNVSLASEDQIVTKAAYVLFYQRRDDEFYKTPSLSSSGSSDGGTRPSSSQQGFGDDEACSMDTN
How it was run: as §1

Measured: log2 ratio of Biotin-Ahx-Ub-VS probe labelling

N#Cc1ccc(CNC(=O)CCl)cc1
inactive: USP34 -0.0142 | USP36 0.0698 | USP38 -0.0952 | USP39 0.191 | USP4 -0.0634
